Source: PMC11995724, “Antibiotic target discovery by integrated phenotypic and activity-based profiling of electrophilic fragments” (Cell chemical biology, 2025)
Hit rate of the full screen: of about 3,200 compounds, about 110 (3.4%) showed an effect of 50% or more. Only a selection was taken, and strong results are over-represented in it overall.

Each molecule was assayed on T1, V. cholerae SAD30. Settings: relative growth, OD600, LB; 25 µM; inhibitor.
T1 construct: SAD30
Design: species or system S. aureus MSSA476 (TSB) or V. cholerae SAD30 (LB); 384-well bacterial growth screen at 25 uM, OD600 relative to DMSO control

| SMILES | % of control remaining [%] |
| --- | --- |
| O=C(CCl)NCCc1c(F)cccc1F [5-F20, 2-chloro-N-[2-(2,6-difluorophenyl)ethyl]acetamide] | 99.5272 |
| CCc1cccc(CC)c1NC(=O)CCl [4-F10, 2-chloro-N-(2,6-diethylphenyl)acetamide] | 103.86 |
| N#Cc1ccccc1N1C(=O)C=CC1=O [10-B13, 2-(2,5-dioxo-2,5-dihydro-1H-pyrrol-1-yl)benzonitrile] | 22.7547 |
| O=C(CCl)NCCSc1ccccc1 [4-G21, 2-chloro-N-[2-(phenylsulfanyl)ethyl]acetamide] | 113.522 |
| CCCc1ccc(C(=O)CCl)cc1 [10-C04, 2-chloro-1-(4-propylphenyl)ethan-1-one] | 109.254 |
| CCn1cc(NC(=O)CCl)cn1.Cl [6-I15, 2-chloro-N-(1-ethyl-1H-pyrazol-4-yl)acetamide hydrochloride] | 98.4359 |
| O=C(CCl)c1ccccn1 [10-J03, 2-chloro-1-(pyridin-2-yl)ethan-1-one] | 0 |
| CC(Cl)C(=O)NC(=O)Nc1ccccc1 (stereo not drawn) [5-I21, 3-(2-chloropropanoyl)-1-phenylurea] | 104.066 |
| Cc1cc(C(=O)CCl)c(C)n1CCc1cccs1 [10-F16, 2-chloro-1-{2,5-dimethyl-1-[2-(thiophen-2-yl)ethyl]-1H-pyrrol-3-yl}ethan-1-one] | 110.189 |
| Cc1noc(C)c1CN(C)C(=O)CCl [5-G06, 2-chloro-N-[(3,5-dimethyl-1,2-oxazol-4-yl)methyl]-N-methylacetamide] | 92.4661 |
| O=C(CCl)NC1CC(=O)N(c2cccc(C(F)(F)F)c2)C1 (stereo not drawn) [5-E09, 2-chloro-N-{5-oxo-1-[3-(trifluoromethyl)phenyl]pyrrolidin-3-yl}acetamide] | 100.2 |
| Cc1cc(C(=O)O)ccc1N1C(=O)C=CC1=O [10-G22, 4-(2,5-dioxo-2,5-dihydro-1H-pyrrol-1-yl)-3-methylbenzoic acid] | 102.864 |
| O=C(CCl)N(Cc1nc(C2CCCCCC2)no1)C1CC1 [7-B16, 2-chloro-N-[(3-cycloheptyl-1,2,4-oxadiazol-5-yl)methyl]-N-cyclopropylacetamide] | 80.2247 |
| O=C(CCl)Cc1ccc(F)cc1 [10-G15, 1-chloro-3-(4-fluorophenyl)propan-2-one] | 95.6945 |
| C=CC(=O)Nc1cccc(-c2cn(C)nn2)c1 [1-K14, N-[3-(1-methyl-1H-1,2,3-triazol-4-yl)phenyl]prop-2-enamide] | 83.4081 |
| COc1ccc([N+](=O)[O-])cc1NC(=O)CCl [4-P17, 2-chloro-N-(2-methoxy-5-nitrophenyl)acetamide] | 111.969 |
| Cc1cc(C(=O)CCl)c(C)c(C)c1C [10-I06, 2-chloro-1-(2,3,4,5-tetramethylphenyl)ethan-1-one] | 98.9675 |
| O=C1C=CC(=O)N1c1ccc(Oc2ccccc2)cc1 [10-F17, 1-(4-phenoxyphenyl)-2,5-dihydro-1H-pyrrole-2,5-dione] | 26.1835 |
| N#CC(=Cc1cccc2ccccc12)C(=O)NC1CC1 [9-O03, 2-cyano-N-cyclopropyl-3-(naphthalen-1-yl)prop-2-enamide] | 97.2808 |
| Cc1ccc(NC(=O)CCl)c([N+](=O)[O-])c1 [4-A07, 2-chloro-N-(4-methyl-2-nitrophenyl)acetamide] | 105.068 |
| COCCn1c(C)cc(C(=O)CCl)c1C [10-D13, 2-chloro-1-[1-(2-methoxyethyl)-2,5-dimethyl-1H-pyrrol-3-yl]ethan-1-one] | 99.9026 |
| COc1ccc(NC(=O)C(C)Cl)c([N+](=O)[O-])c1 (stereo not drawn) [6-B08, 2-chloro-N-(4-methoxy-2-nitrophenyl)propanamide] | 90.3972 |
| CC(C)c1ccc(CCNC(=O)CCl)cc1 [6-I16, 2-chloro-N-{2-[4-(propan-2-yl)phenyl]ethyl}acetamide] | 91.9139 |
| Cc1nc2n(n1)CCN(C(=O)C(C)Cl)C2 (stereo not drawn) [5-A04, 2-chloro-1-{2-methyl-5H,6H,7H,8H-[1,2,4]triazolo[1,5-a]pyrazin-7-yl}propan-1-one] | 108.438 |
| NC(=O)CCc1ccc(C(=O)CCl)cc1 [10-I03, 3-[4-(2-chloroacetyl)phenyl]propanamide] | 70.7578 |
| COc1ccccc1CN(C)C(=O)CCl [6-C09, 2-chloro-N-[(2-methoxyphenyl)methyl]-N-methylacetamide] | 89.7905 |
| C=CC(=O)N1CCC(C(=O)N[C@H]2CCC[C@H]2O)CC1 [2-K04, N-[(1S,2R)-2-hydroxycyclopentyl]-1-(prop-2-enoyl)piperidine-4-carboxamide] | 95.9085 |

| SMILES | % of control remaining [%] |
| --- | --- |
| O=C(CCl)N1CCC1c1cccc(F)c1 (stereo not drawn) [5-K10, 2-chloro-1-[2-(3-fluorophenyl)azetidin-1-yl]ethan-1-one] | 86.5819 |
| CCOc1ccc(C(=O)CCl)cc1 [10-F12, 2-chloro-1-(4-ethoxyphenyl)ethan-1-one] | 15.1179 |
| Cc1cccc(N2C(=O)C=CC2=O)c1C [10-H05, 1-(2,3-dimethylphenyl)-2,5-dihydro-1H-pyrrole-2,5-dione] | 27.1186 |
| COc1ccc(NC(=O)C(C#N)=Cc2cnc3c(C)cccn23)cc1 [9-L03, 2-cyano-N-(4-methoxyphenyl)-3-{8-methylimidazo[1,2-a]pyridin-3-yl}prop-2-enamide] | 95.7852 |
| C=CC(=O)N1CC[C@H](NS(C)(=O)=O)C1 [2-H21, N-[(3S)-1-(prop-2-enoyl)pyrrolidin-3-yl]methanesulfonamide] | 102.239 |
| CSc1cc(C(=O)CCl)ccc1NC(C)=O [10-H08, N-[4-(2-chloroacetyl)-2-(methylsulfanyl)phenyl]acetamide] | 25.2484 |
| COC(=O)c1ccccc1NC(=O)CCl [5-B12, methyl 2-(2-chloroacetamido)benzoate] | 89.6081 |
| O=C(CCl)Nc1c(Cl)cccc1C(F)(F)F [5-B04, 2-chloro-N-[2-chloro-6-(trifluoromethyl)phenyl]acetamide] | 98.0141 |
| O=C(CCl)c1c[nH]c2ccccc12 [10-B05, 2-chloro-1-(1H-indol-3-yl)ethan-1-one] | 108.475 |
| Cc1ccc2sc(N(Cc3ccccc3)C(=O)CCl)nc2c1C [4-K06, N-benzyl-2-chloro-N-(4,5-dimethyl-1,3-benzothiazol-2-yl)acetamide] | 100.927 |
| C=CC(=O)NCCc1nc(C)cs1 [2-D05, N-[2-(4-methyl-1,3-thiazol-2-yl)ethyl]prop-2-enamide] | 94.8278 |
| CCn1nc(C)c(C(=O)CCl)n1 [10-P08, 2-chloro-1-(2-ethyl-5-methyl-2H-1,2,3-triazol-4-yl)ethan-1-one] | 40.2104 |
| CC(C)(C)c1ccc(CC(=O)CCl)cc1 [10-G19, 1-(4-tert-butylphenyl)-3-chloropropan-2-one] | 116.579 |
| CC(Cl)C(=O)c1ccc(NS(C)(=O)=O)cc1 (stereo not drawn) [10-A08, N-[4-(2-chloropropanoyl)phenyl]methanesulfonamide] | 98.4999 |
| COc1ccc(C2=NN(C(=O)CCl)C(c3ccco3)C2)cc1 (stereo not drawn) [4-N19, 2-chloro-1-[5-(furan-2-yl)-3-(4-methoxyphenyl)-4,5-dihydro-1H-pyrazol-1-yl]ethan-1-one] | 106.103 |
| COc1cccc([C@H]2C[C@H](N(C)C(=O)C(C)Cl)C2)c1 (stereo partly drawn) [6-B17, 2-chloro-N-methyl-N-[(1r,3r)-3-(3-methoxyphenyl)cyclobutyl]propanamide] | 89.6388 |
| CC(c1ccccc1F)N1CCCC(NC(=O)CCl)C1=O (stereo not drawn) [5-I10, 2-chloro-N-{1-[1-(2-fluorophenyl)ethyl]-2-oxopiperidin-3-yl}acetamide] | 94.4836 |
| O=C1C=CC(=O)N1c1ccc2ccccc2c1 [10-D07, 1-(naphthalen-2-yl)-2,5-dihydro-1H-pyrrole-2,5-dione] | 22.2872 |
| CCC(=O)Nc1ccc(C(=O)CCl)cc1 [10-C03, N-[4-(2-chloroacetyl)phenyl]propanamide] | 111.903 |
| Cc1ccc2nc(-c3ccc(N4C(=O)C=CC4=O)cc3)sc2c1 [10-K18, 1-[4-(6-methyl-1,3-benzothiazol-2-yl)phenyl]-2,5-dihydro-1H-pyrrole-2,5-dione] | 99.1233 |
| COc1ccccc1N1C(=O)C=CC1=O [10-O10, 1-(2-methoxyphenyl)-2,5-dihydro-1H-pyrrole-2,5-dione] | 26.0277 |
| O=C(CCl)c1ccc(CC(=O)N2CCOCC2)s1 [10-H06, 2-chloro-1-{5-[2-(morpholin-4-yl)-2-oxoethyl]thiophen-2-yl}ethan-1-one] | 101.305 |
| COC(=O)c1sccc1N1C(=O)C=CC1=O [10-A07, methyl 3-(2,5-dioxo-2,5-dihydro-1H-pyrrol-1-yl)thiophene-2-carboxylate] | 26.4952 |
| CC(Cl)C(=O)N1Cc2ccccc2OCC1C (stereo not drawn) [7-F11, 2-chloro-1-(3-methyl-2,3,4,5-tetrahydro-1,4-benzoxazepin-4-yl)propan-1-one] | 75.731 |
| CCN(CC)c1ccc(NC(=O)CCl)cc1 [6-N10, 2-chloro-N-[4-(diethylamino)phenyl]acetamide] | 90.5489 |
| N#CC(=Cc1cnc(-c2ccccc2)nc1)C(=O)NCc1ccco1 [9-M14, 2-cyano-N-[(furan-2-yl)methyl]-3-(2-phenylpyrimidin-5-yl)prop-2-enamide] | 95.2413 |
| O=C1C=CC(=O)N1c1cc(C(F)(F)F)ccc1Cl [10-G09, 1-[2-chloro-5-(trifluoromethyl)phenyl]-2,5-dihydro-1H-pyrrole-2,5-dione] | 26.3394 |
